Source: PubChem (National Center for Advancing Translational Sciences (NCATS))
TGFb SMAD3 inh – blocks TGF-b signaling; HepG2 CAGA-GFP TGF-b/SMAD3 reporter, GFP fluorescence, 18 h; TGF-beta stimulated, 500 pg/mL final; Potency, µM (highest dose often 46.1 µM), for inactives: at the top dose activity, negative = inhibition, hits mostly inhibitors; actives 1.2% (n = 410,000); AID 588855; note: potency is the fitted concentration of half-maximal effect; % is set by controls: 0 for no effect and ±100 for the full control effect; nearly all actives have a fitted effect of over 65% in size
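HEPG2 CAGA-GFP cells (1000/well, DMEM with 1% FBS) were pre-incubated 2 h at 37 degrees C, given compound by pin tool, then stimulated with TGF-beta at 500 pg/mL final for 18 h before per-cell GFP fluorescence imaging.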
D3 ag – D3 dopamine receptor (human) agonism; P35462; D3R DiscoveRx beta-arrestin cells, luminescence, 90 min; max activation, %; actives 0.58% (n = 410,000); in the data active = max activation above about 30%; note: 0% is about no effect
Target sequence (P35462 whole entry, looked up): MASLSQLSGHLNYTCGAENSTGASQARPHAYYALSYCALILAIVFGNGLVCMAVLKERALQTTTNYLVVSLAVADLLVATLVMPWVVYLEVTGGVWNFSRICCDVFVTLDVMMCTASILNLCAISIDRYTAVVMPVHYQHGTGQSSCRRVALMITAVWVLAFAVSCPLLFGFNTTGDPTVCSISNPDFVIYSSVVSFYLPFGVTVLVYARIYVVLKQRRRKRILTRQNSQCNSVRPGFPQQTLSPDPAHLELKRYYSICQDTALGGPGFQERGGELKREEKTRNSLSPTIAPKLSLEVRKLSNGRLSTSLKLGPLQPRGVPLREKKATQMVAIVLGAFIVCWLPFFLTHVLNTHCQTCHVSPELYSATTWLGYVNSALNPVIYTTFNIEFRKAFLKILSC
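Agonist-mode cell screen: cells plated at 1500/well and incubated overnight at 37 °C, then exposed to library compounds for 90 min at 37 °C. Detection reagent was added for 30–60 min at room temperature, and luminescence was read.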
ATXN2 expr inh – ATXN2 expression inhibition. actives 0.72% (n = 360,000). Potency, µM (doses to about 57 µM), for inactives: top-dose activity change, negative = inhibition, actives largely listed as inhibitors. HEK-293 ATXN2-luciferase reporter, luminescence, 24 h; note: potency is the fitted concentration of half-maximal effect; % is set by controls: 0 for no effect and ±100 for the full control effect; nearly all actives have a fitted effect of over 55% in size
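ATXN2-luciferase reporter cells (luciferase flanked by upstream and downstream ATXN2 gene portions) were treated 24 h at 37 °C with compounds at up to 57 uM. SteadyGlo luminescence gave expression; GF-AFC fluorescence gave viability.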
DRD3 antagonist – D3 dopamine receptor (human) antagonism; actives 2.5% (n = 360,000); D3R cells, DiscoveRx beta-arrestin luminescence, antagonist mode; active compounds read low; AID 652054; max response, negative = inhibition, %; in the data active = max response below about -50%; inconclusive = no clear call, values can overlap the other calls; note: % is set by controls: 0 for no effect and ±100 for the full control effect
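Cells plated overnight at 1500 cells/well, then exposed to library compounds with dopamine controls for 90 minutes at 37 degrees C. DiscoveRx reagent added for 30–60 minutes at room temperature; luminescence read, quantitative HTS format.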
HepG2 tox – HepG2 cytotoxicity, counter-screen for TGF-b inhibitors. HepG2 CAGA-GFP viability, ATP luminescence, 18 h. Potency, µM (highest dose often 46.1 µM), inactives show at the highest dose activity change, negative = cytotoxicity, usual class: cytotoxic. actives 0.76% (n = 410,000); note: potency is the fitted concentration of half-maximal effect
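CellTiter-Glo luminescence gave cytotoxicity after 18 hours at 37 degrees C. The cells were HepG2 CAGA-GFP in 1% FBS DMEM, stimulated with 500 pg/mL TGF-beta after compound addition. %Activity was normalised to no-cell wells (complete cell-killing) and DMSO (no toxicity), and curves were fitted and classified.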
ATXN viability – reduces viability in counter-screen for ATXN expression inhibitors. actives 0.49% (n = 400,000). S2 cells (HEK-293 line with an ATXN2-luciferase reporter) viability, CellTiter-Fluor protease fluorescence, 24 h. Potency, µM (doses to about 56.7 µM), usual class: cytotoxic. AID 651635; note: potency is the fitted concentration of half-maximal effect; nearly all actives have a fitted effect of over 40% in size
The depositor's hits bear a star; i = inactive; ? = inconclusive; . = no result shown; [ ] = remark or other dose. This is a sample that favours compounds with a hit; in the whole collection about 4.7% have one here. Unless noted, calls come from the whole dose curve; as a rule, active = well fitted curve in the direction sought with a large enough effect; inconclusive = small, poorly fitted or top-dose-only effect, or another doubt; inactive = no such curve, though single readings can be large; an effect the other way counts as inactive or inconclusive.

SMILES | TGFb SMAD3 inh | D3 ag | ATXN2 expr inh | DRD3 antagonist | HepG2 tox | ATXN viability
O=C(NC1CC2CCCC(C1)N2Cc1ccccc1)c1cccc(Cl)c1 (configuration not stated) | 14.3% | -11.3 | -2.0% | -75.9* | -10.0% | ?
COc1ccc(NC(=O)Cn2nnc(-c3ccccc3F)n2)cc1Cl | -8.5% | -2.7 | -12.5% | 0.8 | -11.8% | i
COC(=O)c1cc(OC)c(OC)cc1NC(=O)c1c(-c2ccccc2Cl)noc1C | -4.8% | 44.3* | -2.6% | 39.0 | 4.1% | i
CN(Cc1ccccc1)Cc1c[nH]c2ccccc12 | 19.0% | 0.9 | 2.5% | -82.0* | 2.4% | i
Cc1cc(F)cc(-c2cc(C(=O)NCc3cccc(Cl)c3)[nH]n2)c1 | 32.0% | -0.8 | -5.3% | 15.3 | -13.5% | i
Cn1c(=O)cc(OCC(=O)N2CCN(c3ccc(F)cc3)CC2)c2ccccc21 | -22.4% | 7.1 | 7.5% | . | -38.5% | i
Nc1cc(=O)[nH]c(SC/C=C/c2ccccc2)n1 | -2.2% | 10.4 | 15.1% | -1.6 | -2.6% | i
Cc1cccc(C2CC(c3ccccc3)=NN2c2ccc(S(N)(=O)=O)cc2)c1 (configuration not stated) | ? | 2.8 | ? | 6.3 | 11.2µM* | i
C/C=C\C=C/C(=O)Nc1cccc(C2=NOC3(C2)C[C@H](C(N)=O)N(C(=O)CC)C3)c1 (some centres not stated) | 15.6% | 30.8* | 1.8% | -5.3 | -0.6% | i
COc1ccc(-c2nc3ccc(C)cn3c2Cc2cccc(Cl)c2)cc1OC | -13.7% | 4.0 | -36.0% | 4.6 | -27.6% | .
Cc1cc(SCC(N)=O)nc(SCC(=O)c2ccccc2)n1 | 8.4% | 0.2 | 1.9% | -12.3 | -18.2% | ?
COc1cc(NC(=O)C(C)Oc2ccccc2)c(OC)cc1NC(=O)c1ccccc1 (configuration not stated) | -28.4% | 35.7* | -15.6% | 10.6 | -37.6% | i
Cc1ccc(CN2CCN(c3ccccn3)CC2)s1 | -28.1% | 59.6* | 3.0% | ? | -13.7% | i
Cc1ccc(OCC(=O)N(Cc2ccco2)Cc2ccc(C)o2)cc1 | -16.5% | 2.8 | . | . | 3.1% | .
CN(CCOc1ccc(Cl)cc1)C(=O)c1cc(-c2ccco2)nc2ccccc12 | ? | 42.0* | ? | 17.1 | -17.6% | ?
COc1ccc2occ(C(C)=O)c2c1 | -10.1% | -1.9 | -3.4% | -6.7 | -8.3% | i
COc1ccccc1NC(=O)Nc1nc(C(N)C2CCCCC2)cs1 (configuration not stated) | ? | -17.2 | ? | ? | 11.2µM* | ?
O=C(NC(c1ccccc1)c1cnccn1)C1CCN(CCCOc2ccccc2)CC1 (configuration not stated) | 9.1% | -22.2 | 0.4% | 0.7 | -15.6% | i
C=CCOC1=CS(=O)(=O)N(Cc2ccc(Br)cc2)c2ccc(Br)cc21 | -19.1% | 41.6* | -0.4% | -4.1 | -21.8% | i
CCCCCn1nc(C(=O)OCc2nnc(-c3ccccc3)o2)c2ccccc2c1=O | -8.9% | 6.4 | 12.6% | 3.2 | 1.4% | i
COc1ccc(-c2cc(C(F)(F)F)n3nc(C(=O)N4CCCC4)cc3n2)cc1 | 0.0% | 0.0 | 8.9% | 0.0 | 7.6% | i
CC1CCC(NC(=O)c2ccc3c(c2)N(Cc2cccc(Cl)c2)C(=O)c2ccccc2S3(=O)=O)CC1 (configuration not stated) | ? | -21.6 | . | . | -15.8% | .
CCC1Oc2ccc(C)cc2N(CC(=O)NC2CCCCC2)C1=O (configuration not stated) | -0.6% | -2.6 | 4.2% | 9.2 | 11.9% | i
O=C1CC(c2cccc(Cl)c2)CC(O)=C1C=NCCCO (configuration not stated) | 8.4% | -6.2 | -7.3% | -89.7* | -23.3% | i
CN(C)c1ccc(CNC(=O)c2ccc3c(c2)N(C)C(=O)C2CCCCN32)cc1 (configuration not stated) | 2.6% | -24.2 | 25.2% | . | -31.1% | i
SMILES | TGFb SMAD3 inh | D3 ag | ATXN2 expr inh | DRD3 antagonist | HepG2 tox | ATXN viability
O=C(NCc1ccc(F)c(F)c1)c1cccc2c(-c3cccnc3)coc12 | 0.6% | -1.2 | -35.3% | 10.8 | -33.3% | ?
COC(=O)c1sc(NC(=O)c2c(C)noc2C)nc1C | -15.6% | 3.8 | 1.8% | 2.6 | 1.3% | i
Cc1ccc(C)c(Nc2nc3nonc3nc2Nc2cccc(C)c2C)c1 | 6.31µM* | -6.9 | ? | . | -44.7% | .
C/C(=N\Nc1ncnc2sc(C)c(C)c12)c1ccccn1 | -8.2% | 25.8 | 0.282µM* | 14.0 | -87.7% | ?
CCNS(=O)(=O)c1ccc(CCC(=O)N2CCCC2)cc1 | 7.8% | 0.9 | -0.1% | -10.2 | 0.0% | i
c1ccc(-n2ncc3c(N4CCCCC4)ncnc32)cc1 | -4.1% | 2.7 | 12.6µM* | -24.1 | -26.1% | i
CCOc1ccc(NCc2ccccc2OCc2cccc(F)c2)cc1 | ? | -9.1 | 3.9% | ? | -28.0% | i
CC1CCCc2sc3nc(N4CCN(CCO)CC4)n4ncnc4c3c21 (configuration not stated) | 11.3% | -5.8 | 8.9% | -56.3* | -25.6% | i
CCn1c2ccccc2c2cc(NC(=O)c3cc(OC)cc(OC)c3)ccc21 | ? | -22.8 | -7.3% | ? | 11.9% | ?
COC(=O)[C@]1(Cc2ccccc2)N[C@H](CN(C)C(=O)Nc2ccccc2)[C@@H]2C(=O)N(C)C(=O)[C@@H]21 | 14.2% | 2.2 | -3.9% | 8.7 | 5.6% | i
O[C@@H](COc1cccc2ncccc12)CN1CCN(C2c3ccccc3[C@@H]3[C@H](c4ccccc42)C3(F)F)CC1 (some centres not stated) | . | . | ? | . | . | 25.1µM*
Clc1cccc(OCCCN2CCCC2)c1Cl | 1.2% | 1.4 | . | -98.8* | 0.2% | i
COc1ccc(-c2[nH]c(-c3ccccc3)nc2SCC(=O)Nc2ccc3c(c2)OCCO3)cc1 | -21.9% | 2.6 | ? | . | -5.0% | ?
Cc1ccc(NS(=O)(=O)c2cccc(C(=O)NC3CCN(Cc4ccccc4)CC3)c2)c(C)c1 | ? | -20.0 | ? | -96.9* | -57.1% | i
CC(c1ccccc1)N1C(=O)c2cccnc2C1=O (configuration not stated) | 2.4% | -4.7 | -8.5% | -7.9 | -2.9% | i
CC(=O)Nc1ccc(NC(=O)CSc2ccc(-c3ccc4c(c3)OCO4)nn2)cc1 | 3.4% | 1.6 | 5.6% | 5.5 | -10.9% | i
CC(=O)Nc1cccc(-c2ccnc3c2CC(C)(C(=O)Nc2ccccc2)O3)c1 (configuration not stated) | 10.1% | 2.6 | 5.1% | 1.1 | -9.7% | i
